{"source": "PubChem BioAssay AID651550", "about": "(National Center for Advancing Translational Sciences (NCATS), 2012)", "note": "The campaign covered roughly 360,000 compounds. About 1,100 (0.31%) were called active. Rule as the data show it: active = activity change below about -80%; inconclusive = mostly about -51% to -80%; inactive = weaker than that. The full list was thinned out, with actives kept by preference."}
{"molecular_target": "RAC-alpha serine/threonine-protein kinase (Homo sapiens) (UniProt P31749)", "assay": "HTS Assay for Inhibitors of Akt Phophorylation: Primary Screen; as to activity change: % is scaled to controls: 0 for no effect and ±100 for the full control effect", "details": "Neuro2A IGF-stimulated pAkt S473 HTRF, 20 min; at 50 µM, active compounds read low", "text": "The serine/threonine protein kinase Akt (protein kinase B) regulates various cellular processes, including cell survival, growth, proliferation, migration and differentiation. It has been well established that Akt is activated through two essential steps involving membrane translocation and phosphorylation. Cytosolic Akt is recruited to the plasma membrane via the interaction between the PH domain and membrane PIP3 produced by phosphoinositide-3 kinase (PI3K) upon growth factor receptor stimulation. The membrane-Akt interaction results in conformational changes of Akt, enabling its activation through phosphorylation at T308 in the kinase domain and at S473 in the C-terminal hydrophobic motif by PDK1 and mTOR-rictor complex (mTORC2), respectively. […] These findings indicate that S473 phosphorylation, as an important modulator of Akt activation, may be a valuable drug target for cell growth, survival, proliferation and differentiation. These inhibitors also may have significant therapeutic potential with fewer side effects, especially for the conditions involving hyperactive Akt signaling, such as cancer and Alzheimer's disease.\nTo this end, a miniaturized assay was developed to be screened against the Molecular Libraries Small Molecule Repository (MLSMR).\nNIH Chemical Genomics Center [NCGC]\nNIH Molecular Libraries Probe Centers Network [MLPCN]\nAssay Submitter (PI): Hee-Yong Kim, National Institute on Alcohol Abuse and Alcoholism\n3 uL of Neuro2A cell suspension in DMEM containing 0.5% FBS and […] antibiotics mix was plated in a white solid bottom tissue culture-treated 1536-well plate (Greiner Bio-One, Monroe, NC) at 4,500 cells per well and incubated overnight at 37 deg C. 23 nL/well of compound solutions in DMSO was added with Pintool transfer (Kalypsis, San Diego, CA) at single […] final concentration. Then, the cells were stimulated with 1.5 uL of IGF (6 nM final concentration) and incubated at 37 deg C for 20 min. The reaction was terminated by the addition of 1.5 uL blocking reagent mixed with lysis buffer (1:25 correspondingly) provided with HTRF(R) Phospho Akt (Ser473) kit (Cisbio US, Bedford, MA), with following incubation for 50 min at ambient temperature. The detection HTRF conjugates from the kit were prepared according to the protocol, pre-mixed 1:1 prior to dispensing, and 2 uL/well was added with BioRAPTR FRD dispenser (Beckman Coulter). The assay plates were incubated for 24 hours at ambient temperature, and the HTRF fluorescence was measured using Envision plate reader (PerkinElmer) with excitation at 330nm, emission at 615nm (Eu(3)-Cryptate donor signal) and 665nm (d2 acceptor signal). The ratio of […] was calculated for each well."}
{"compound": "Cc1cccc(-n2c(Cc3cc(=O)[nH]c(=O)[nH]3)nnc2SC(C)C)c1", "activity change": "inactive"}
{"compound": "COc1ccc(-c2cc3c(c4c2ccn4C)C2CCC3C2)cn1", "note": "(configuration not stated)", "activity change": "inactive"}
{"compound": "CCN(C(=O)COC(=O)c1cc(NS(=O)(=O)c2ccc(Cl)c([N+](=O)[O-])c2)ccc1O)C1CCCCC1", "activity change": "inactive"}
{"compound": "O=C(Nc1ccc2c(c1)C(=O)OC2)Nc1cccc2ccccc12", "activity change": "inactive"}
{"compound": "CCOC(=O)CSc1nnc(CNc2ccc(F)cc2)o1", "activity change": "inactive"}
{"compound": "CCOC(=O)N1CCN(C(=O)C[C@@H]2C[C@@]3(C(=O)OC)CC(C)(C)CC=C3N(Cc3ccco3)C2=O)CC1", "activity change": "inactive"}
{"compound": "O=C(COC(=O)Cc1ccc(Cl)cc1Cl)NCc1ccco1", "activity change": "inactive"}
{"compound": "Cc1cccc(NC(=O)Cn2cc(C(=O)c3ccco3)c3ccccc32)c1", "activity change": "11.5% (inactive)"}
{"compound": "COCc1cc(C)nc(SCC(=O)Nc2cccc(C)c2)c1C#N", "activity change": "inactive"}
{"compound": "Nc1nc2ncccn2c1-c1ccccc1", "activity change": "inactive"}
{"compound": "C=CCNC(=O)CCCC(=O)NCC=C", "activity change": "-102% (active)"}
{"compound": "CSc1nc2c(c(=O)[nH]1)C(c1cccc(Cl)c1Cl)CC(=O)N2", "note": "(configuration not stated)", "activity change": "inactive"}
{"compound": "Cc1cccc(C2C3=C(CCCC3=O)N=C3c4ccccc4C(=O)C32)c1", "note": "(configuration not stated)", "activity change": "inactive"}
{"compound": "FC(F)(F)c1cnc(Oc2ccccc2-c2nnc(-c3ccc(Cl)cc3)o2)c(Cl)c1", "activity change": "-102% (active)"}
{"compound": "C=CCNc1nnc(SCC(=O)N2CCCCC2)c2ccccc12", "activity change": "4.07% (inactive)"}
{"compound": "CC(C)OC(=O)CC(=O)CC(O)c1cccc([N+](=O)[O-])c1", "note": "(configuration not stated)", "activity change": "inactive"}
{"compound": "COc1ccc(OCC(=O)NCCc2ccc(S(N)(=O)=O)cc2)cc1", "activity change": "-119% (active)"}
{"compound": "CCCCCNC(=O)C1C(=O)Nc2ccccc2C(=O)N1C(C)(C)C", "note": "(configuration not stated)", "activity change": "inactive"}
{"compound": "COc1ccc(C(C(=O)Nc2c(C)cccc2C)N2CCN(c3ccc(C)cc3)CC2)cc1", "note": "(configuration not stated)", "activity change": "inactive"}
{"compound": "O=C(N[C@H]1CC[C@H](CC(=O)N2CCCCC2)O[C@@H]1CO)c1cccc(F)c1", "activity change": "inactive"}
{"compound": "Cn1cnc(S(=O)(=O)N2C[C@@H](O)COC[C@@H]3O[C@H](CC(=O)NC4CCC4)CC[C@H]32)c1", "activity change": "inactive"}
{"compound": "CC(C)c1nc(SCC(=O)Nc2cccc(C(=O)O)c2)c2c3c(sc2n1)CCCC3", "activity change": "inactive"}
{"compound": "CCOc1ccccc1NC(=O)CCS(=O)(=O)c1cccc2nsnc12", "activity change": "inactive"}
{"compound": "O=C1C=C(c2ccc(Cl)cc2)C(=O)N1Nc1ccccc1", "activity change": "-112% (active)"}
{"compound": "COc1ccc(N2C(=O)CCC(C(=O)N(C)C3CCCCC3)C2c2ccc(OC)c(OC)c2)cc1", "note": "(configuration not stated)", "activity change": "inactive"}
{"compound": "N#Cc1nc(COc2ccc(Cl)cc2)oc1N1CCCC1", "activity change": "inactive"}
{"compound": "Cc1cn(C)c(=O)n(C)c1=O", "activity change": "inactive"}
{"compound": "Brc1ccc(-c2csc(N/N=C/c3cccnc3)n2)cc1", "activity change": "inactive"}
{"compound": "Cc1ccccc1NC(=O)c1ccccc1", "activity change": "-122% (active)"}
{"compound": "Cc1c(Br)c([N+](=O)[O-])nn1C(C)C(=O)Nc1nccs1", "note": "(configuration not stated)", "activity change": "-109% (active)"}
{"compound": "COCCNC(=O)Cn1cc(C(=O)c2cccs2)c2ccccc21", "activity change": "-3.12% (inactive)"}
{"compound": "N#Cc1nc(Cc2cccc3ccccc23)oc1NCc1ccc2c(c1)OCO2", "activity change": "-4.85% (inactive)"}
{"compound": "Cc1ccc(Cc2nnc(SCC(=O)Nc3ccc(C)cc3C)[nH]c2=O)cc1", "activity change": "inactive"}
{"compound": "Cc1noc(COc2ccccc2OCc2onc(C)c2Cl)c1Cl", "activity change": "-112% (active)"}
{"compound": "CCc1c(-c2ccc(F)cc2)ncn1Cc1cccc(-c2ccccc2)c1", "activity change": "inactive"}
{"compound": "COc1nc(Oc2ccc(=O)n(C)n2)nc(N(C)C)n1", "activity change": "6.07% (inactive)"}
{"compound": "O=C1C(=O)N(CCN2CCOCC2)C(c2cccc(Cl)c2)/C1=C(/O)c1ccc2c(c1)OCO2", "note": "(configuration not stated)", "activity change": "inactive"}
{"compound": "COC(=O)[C@@]12C[C@@H](CC(=O)NCCCCc3ccccc3)C(=O)N(CCc3ccc(OC)c(OC)c3)C1=CCC(C)(C)C2", "activity change": "inactive"}
{"compound": "CCc1ccc2c(c1)cc(CN(C(=S)Nc1ccccc1Cl)C1CC1)c1nnnn12", "activity change": "-83.6% (active)"}
{"compound": "COc1ccc(C(=O)C(OP(=O)(OC)OC)c2ccccc2OC)cc1", "note": "(configuration not stated)", "activity change": "inactive"}
{"compound": "CC(C)CN1C(=O)CN(S(C)(=O)=O)CC1(C)C(=O)NCc1ccccc1", "note": "(configuration not stated)", "activity change": "inactive"}
{"compound": "COC(=O)[C@@]12C[C@@H](CC(=O)N3CCC(c4ccccc4)CC3)C(=O)N(Cc3ccccc3)C1=CCC(C)(C)C2", "activity change": "inactive"}
{"compound": "COc1ccc(C2CC(=O)Nc3sc(=N)c4c(N)c(C#N)c(N)nc4c32)cc1OC", "note": "(configuration not stated)", "activity change": "inactive"}
{"compound": "CCCCCn1nnnc1-c1nc2cc3ccccc3cc2[nH]c1=O", "activity change": "inactive"}
{"compound": "O=C(O)CCSc1nnc(-c2ccccc2)n1-c1ccccc1", "activity change": "-109% (active)"}
{"compound": "O=C(COC(=O)c1cc([N+](=O)[O-])ccc1NCc1ccccc1)NC1CCCCC1", "activity change": "inactive"}
{"compound": "CCCc1nnc(NC(=O)CCC(=O)N2CCN(S(=O)(=O)c3ccc(OC)cc3)CC2)s1", "activity change": "inactive"}
{"compound": "O=C(COC(=O)c1ccccc1O)NCc1ccco1", "activity change": "inactive"}
{"compound": "CC(C)c1cc(Cn2c3ccccc3c(=O)n2C(C)Cn2cc(C3CC3)nn2)on1", "note": "(configuration not stated)", "activity change": "inactive"}
{"compound": "Cc1cccc(NC(=O)COC(=O)CCc2ccccc2)c1C", "activity change": "inactive"}
{"compound": "CCOc1ccc(N(CC(=O)NCc2ccc(OC)cc2)S(=O)(=O)c2c(C)noc2C)cc1", "activity change": "-134% (active)"}
{"compound": "Cc1ccc(C(=O)NC2CCN(C(=O)Nc3ccc(F)cc3)CC2)cc1", "activity change": "inactive"}
{"compound": "Cn1c(=O)c2c(-c3cccc(Br)c3)c(C#N)c(N)nc2n(C)c1=O", "activity change": "inactive"}
{"compound": "Cc1cccc(C)c1NC(=O)C(c1ccc(C(F)(F)F)cc1)n1c(=O)c(-c2ccco2)nc2ccccc21", "note": "(configuration not stated)", "activity change": "inactive"}
{"compound": "CCOC(=O)C=Cc1ccc(C(=O)OCC)[nH]1", "activity change": "inactive"}
{"compound": "CCC(C(=O)NCc1ccccc1)n1c(Cc2cc(F)cc(F)c2)nc2ccccc21", "note": "(configuration not stated)", "activity change": "inactive"}
{"compound": "CSc1ccccc1-c1nnc(-c2ccc(Cl)cc2)o1", "activity change": "-0.409% (inactive)"}
{"compound": "Cc1cc(C)cc(NS(=O)(=O)c2ccc(Oc3ncc(C(F)(F)F)cc3Cl)cc2)c1", "activity change": "-13.6% (inactive)"}
{"compound": "Cc1cccc(C(=O)Nc2ccc(C(=O)/C=C/c3cccs3)cc2)c1", "activity change": "-121% (active)"}
{"compound": "O=C1CC2(CCCC2)C(=O)N1CN1CCN(S(=O)(=O)c2ccc(F)cc2F)CC1", "activity change": "inactive"}
{"compound": "Cc1ccccc1Nc1nnc(C)c(=O)[nH]1", "activity change": "-109% (active)"}
{"compound": "COc1nc(NCc2ccc(Cl)cc2)nc(OC)n1", "activity change": "1.36% (inactive)"}
